High-throughput results: PubChem BioAssay, several laboratories
Beta apoptosis – beta cell apoptosis inhibition; INS-1E cytokine-induced death, ATP luminescence, 48 h; percent of positive-control rescue, neutral wells zero; protection from apoptosis, % (test concentration not listed); hit rate 0.8% among 300,000;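 active means Every replicate reaches about 75%, or at least half do and their mean reaches it too, limit read from the data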;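 further: 0% = cytokine-treated negative control wells and 100% = positive control rescue; higher means more ATP so stronger rescue from cytokine killing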
Calb FLC – affects C. albicans growth with fluconazole. C. albicans CaCi-2 (fluconazole-resistant clinical isolate) + fluconazole, Alamar Blue growth, 48 h. growth inhibition, % (no concentration beside the values). hit rate 0.57% among 300,000;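 active means growth inhibition above about 58% in most replicates, limit read from the data, passing the limit was not always enough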;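 further: all wells also contain fluconazole at 8 µg/ml as a sub-toxic cotreatment; 0% = median of DMSO wells and 100% = median of geldanamycin control wells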
Mdm2 MdmX PPI – human Mdm2/MdmX binding inhibition. hit rate 3% among 330,000. O15151+Q00987. AID 485346. inhibition, % at 8 µM. SaOS-2 split-luciferase Mdm2/MdmX complementation, luminescence;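 active means inhibition of at least 50% at 8 µM in the primary screen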
MPTP inh – permeability transition pore inhibition; isolated mouse mitochondria, Ca2+ swelling absorbance, 30 min; inhibition, % at 10 µM; hit rate 1.4% among 360,000; AID 602449;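 active means inhibition of 50% or more, scaled per plate between neutral and stimulator controls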;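 further: 0% = DMSO wells given calcium and 100% = 1 mM EGTA wells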
CSC inhib – blocks cancer stem cells | inhibition, % at 7.5 µM | cancer stem cell-like cells viability, luminescence | hit rate 1.1% among 300,000; in the data active means inhibition above about 75%; tested in HMLE shEcad cells
Mdm2-MdmX conf – human Mdm2/MdmX binding inhibition, confirmed | shares compounds with Mdm2 MdmX PPI | hit rate 55% among 10,000 | luminescent assay | inhibition, % at 8 µM; in the data active means inhibition above about 40%
FLuc counter – full-length luciferase inhibition in Mdm2/MdmX counter-screen; SaOS-2 full-length luciferase counterscreen, luminescence; inhibition, % at 8 µM; hit rate 77% among 6,200; shares compounds with Mdm2 MdmX PPI;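 active means mean inhibition at 8 µM reaching about 37%, which flags the compound as non-specific, limit read from the data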;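 further: p53-null SaOS-2 cells with luciferase driven by a doxycycline-inducible promoter; compound on cells about two nights before reading with doxycycline added after day one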
* = called active by the depositor. This is a sample that favours compounds with a hit; in the whole collection about 4.8% have one here.

`CC(C)(O)/C=C/C(=O)[C@](C)(O)C1[C@H](O)C[C@@]2(C)C3CC=C4C(C[C@H](O)[C@@H](O)C4(C)C)[C@]3(C)C(=O)C[C@]12C` (some centres not stated) gave Beta apoptosis 52, Mdm2 MdmX PPI 98*, MPTP inh 0, CSC inhib 53, Mdm2-MdmX conf 94* and FLuc counter 7.
`CC1=Nc2ccccc2/C1=C/c1c(O)n(C)c(=O)[nH]c1=O` gave Beta apoptosis -7, Calb FLC 2, Mdm2 MdmX PPI -5, MPTP inh 0 and CSC inhib 12.
Screening COC(=O)C1=C(c2ccc(F)cc2OCc2ccccc2)C[C@@H]2CC[C@H]1N2C(=O)NC1CCN(Cc2ccccc2)CC1 returned Beta apoptosis 0, Mdm2 MdmX PPI 76*, MPTP inh 1, CSC inhib 14, Mdm2-MdmX conf 37 and FLuc counter 60*.
For COc1ccc(CCNC2CCCCC2)cc1 the results were Beta apoptosis -2, Calb FLC -18, Mdm2 MdmX PPI 14, MPTP inh -4 and CSC inhib -5.
O=C(c1ccccc1)C(Cc1ccccc1)N1CCOCC1 (configuration not stated) was read as MPTP inh -1.
`CC12CC[C@H]3[C@@H](CCC4(O)C[C@H](O)CCC34/C=N/NC(=O)c3ccccc3Cl)C1(O)CCC2C1=CC(=O)OC1` (some centres not stated) gave Beta apoptosis -3, Calb FLC 5, Mdm2 MdmX PPI -3, MPTP inh 0 and CSC inhib -4.
Screening CC(C)(C)C1(CCO)C(=O)NC(=S)NC1=O returned MPTP inh -2.
C[N+]12CCC(CC1)C(C(O)(c1cccc(Cl)c1)c1cccc(Cl)c1)C2 (configuration not stated) was read as Beta apoptosis -2, Calb FLC 19, Mdm2 MdmX PPI 3, MPTP inh -4 and CSC inhib -5.
Screening CC12CCC3C(CCC4(O)CC(O)CCC34C=NO)C1(O)CCC2C1=COC(=O)C1 (configuration not stated) returned MPTP inh -1.
C[C@]12CCC3C(CCC4=CC(O)CC[C@@]43/C=N/O)C1(O)CCC2C1=CC(=O)OC1 (some centres not stated) was read as Beta apoptosis -3, Calb FLC 2, Mdm2 MdmX PPI 58*, MPTP inh 0, CSC inhib 115*, Mdm2-MdmX conf 72* and FLuc counter 19.
For c1ccc2c(c1)CN(Cc1ccc3c(c1)OCO3)Cc1cnnn1-2 the results were MPTP inh -2.
`CC1OC(OC2C(O)CC(OC3C(O)CC(OC4CCC5(C)C(CCC6C5CCC5(C)C(C7=CC(=O)OC7)C(O)CC65O)C4)OC3C)OC2C)CC(O)C1O` (configuration not stated) gave MPTP inh 0.
Screening COc1cc2c3cc1Oc1c(OC)c(OC)cc4c1[C@H](Cc1ccc(cc1)Oc1cc(ccc1O)C[C@H]3N(C)CC2)N(C)CC4 returned Beta apoptosis 17, Mdm2 MdmX PPI 97*, MPTP inh -2, CSC inhib -4, Mdm2-MdmX conf 57* and FLuc counter 30.
Screening O=c1c2ccccc2nc(/C=C/c2ccc([N+](=O)[O-])o2)n1-c1ccc(O)cc1 returned Calb FLC 98*, Mdm2 MdmX PPI 75*, MPTP inh 0, Mdm2-MdmX conf 85* and FLuc counter 23.
For Cc1ncc2n1-c1ccc(Cl)cc1C(c1ccccc1F)=NC2 the results were Mdm2 MdmX PPI 51*, MPTP inh -2 and Mdm2-MdmX conf 14.
`O=c1[nH]c(O)c(N=Nc2ccc3c(c2)OCCO3)c(=O)[nH]1` gave Beta apoptosis 5, Calb FLC 14, Mdm2 MdmX PPI 58*, MPTP inh 1, CSC inhib 10, Mdm2-MdmX conf 68* and FLuc counter 78*.
Screening C[C@]12CC[C@H]3[C@@H](CC[C@]4(O)C[C@@H](O)CC[C@]34C=O)[C@@]1(O)CC[C@@H]2C1=CC(=O)OC1 returned Beta apoptosis 0, Mdm2 MdmX PPI 69*, MPTP inh -1, CSC inhib 101*, Mdm2-MdmX conf 69* and FLuc counter 28.
